{"source": "the antibiotic and cytotoxicity screens of Wong et al. (2023)", "note": "Among all 39,000 compounds or so, about 3,300 (8.5%) were called active. The sample holds actives, similar compounds and a random draw of the others, so the mix is not that of the screen."}
{"system": "HepG2", "experiment": "cytotoxicity call (relative viability < 0.9)", "conditions": "10 µM"}
{"smiles": "C[C@@H]1CCCCO[C@@H](CN(C)Cc2ccc(Cl)c(Cl)c2)[C@@H](C)CN([C@H](C)CO)C(=O)c2cc(NC(=O)NC3CCCCC3)ccc2O1", "cytotoxicity call": "inactive"}
{"smiles": "C[C@H]1CN([C@@H](C)CO)C(=O)c2cccc(NC(=O)c3ccncc3)c2O[C@H]1CN(C)Cc1ccc(-c2ccccc2)cc1", "cytotoxicity call": "inactive"}
{"smiles": "COc1ccc([C@H]([C@H](Cc2ccccc2)OC(C)=O)N(C/C=C\\[C@@H](O)c2ccccc2)[C@@H](Cc2ccccc2)C(OC)OC)cc1", "cytotoxicity call": "inactive"}
{"smiles": "COc1ccc(C#Cc2ccc3c(c2)O[C@H](CN(C)C(=O)c2ccccn2)[C@H](C)CN([C@@H](C)CO)S3(=O)=O)cc1", "cytotoxicity call": "active"}
{"smiles": "Cc1ccc(S(=O)(=O)Nc2ccc3c(c2)C(=O)N([C@@H](C)CO)C[C@H](C)[C@@H](CN(C)S(=O)(=O)c2ccc(Cl)cc2)OCCCC[C@@H](C)O3)cc1", "cytotoxicity call": "inactive"}
{"smiles": "NC1CCC(N[C@@H]2C[C@H]2c2ccccc2)CC1", "note": "(some centres undefined)", "cytotoxicity call": "inactive"}
{"smiles": "C=CCOC(=O)[C@@H]1[C@@H]2C=C[C@]3(O2)[C@H](C(=O)N(CC=C)Cc2ccccc2)N(c2cccc(Cl)c2CO)C(=O)[C@@H]13", "cytotoxicity call": "inactive"}
{"smiles": "C=CCNS(=O)(=O)c1cccc2nonc12", "cytotoxicity call": "inactive"}
{"smiles": "C[C@H](CO)N1C[C@H](C)[C@@H](CN(C)Cc2ccc3c(c2)OCO3)Oc2c(NC(=O)C3CCOCC3)cccc2C1=O", "cytotoxicity call": "inactive"}
{"smiles": "COCCOC(=O)N1C(=O)[C@@]2(c3cc(C#CCC(C(=O)OC)C(=O)OC)ccc31)[C@H](C(=O)NC[C@H](O)c1ccccc1)[C@H]1C(=O)O[C@H](c3ccccc3)[C@H](c3ccccc3)N1[C@@H]2c1ccc(OCCO)cc1", "cytotoxicity call": "inactive"}
{"smiles": "Cc1noc(C)c1S(=O)(=O)Nc1ccc2c(c1)C(=O)N([C@H](C)CO)C[C@@H](C)[C@@H](CN(C)Cc1ccc(-c3ccccc3)cc1)O2", "cytotoxicity call": "inactive"}
{"smiles": "C[C@@H]1CCCCO[C@@H](CN(C)S(=O)(=O)c2cccs2)[C@H](C)CN([C@@H](C)CO)C(=O)c2cc(NS(=O)(=O)c3ccc(Cl)cc3)ccc2O1", "cytotoxicity call": "inactive"}
{"smiles": "COc1ccc(S(=O)(=O)N(C)C[C@H]2OCCCC[C@@H](C)Oc3ccc(NC(=O)Nc4ccc(C(F)(F)F)cc4)cc3C(=O)N([C@H](C)CO)C[C@H]2C)cc1", "cytotoxicity call": "active"}
{"smiles": "O=C(C[C@@H]1CC[C@H]2[C@@H](COC[C@H](O)CN2Cc2cc(F)ccc2F)O1)N[C@H]1CCN(Cc2ccccc2)C1", "cytotoxicity call": "inactive"}
{"smiles": "C[C@H](CO)N1C[C@H](C)[C@@H](CN(C)C(=O)Nc2cccc3ccccc23)OCCCC[C@H](C)Oc2ccc(NC(=O)Nc3ccccc3)cc2C1=O", "cytotoxicity call": "inactive"}
{"smiles": "C[C@H]1CN([C@@H](C)CO)C(=O)Cc2cc(NC(=O)Cn3cnnn3)ccc2O[C@@H]1CN(C)Cc1ccccc1", "cytotoxicity call": "inactive"}
{"smiles": "O=c1nc(NCc2ccco2)cc[nH]1", "cytotoxicity call": "inactive"}
{"smiles": "COc1ccc(NC(=O)N(C)C[C@H]2OCCCC[C@H](C)Oc3ccc(NC(=O)Nc4cccc5ccccc45)cc3C(=O)N([C@@H](C)CO)C[C@H]2C)cc1", "cytotoxicity call": "inactive"}
{"smiles": "C[C@H]1CN([C@@H](C)CO)C(=O)Cc2cc(NC(=O)Nc3ccc(C(F)(F)F)cc3)ccc2O[C@@H]1CN(C)Cc1ccc(C(=O)O)cc1", "cytotoxicity call": "inactive"}
{"smiles": "C[C@@H]1CN([C@@H](C)CO)C(=O)c2cc(C#CC3(O)CCCC3)cnc2O[C@@H]1CN(C)C(=O)Nc1ccc2c(c1)OCO2", "cytotoxicity call": "inactive"}
{"smiles": "C[C@H](CO)N1C[C@H](C)[C@@H](CN(C)Cc2ccc(Oc3ccccc3)cc2)Oc2ccc(NS(=O)(=O)c3ccc(F)cc3)cc2CC1=O", "cytotoxicity call": "inactive"}
{"smiles": "CC(C)NC(=O)Nc1ccc2c(c1)C(=O)N([C@H](C)CO)C[C@@H](C)[C@H](CN(C)Cc1ccc(Oc3ccccc3)cc1)O2", "cytotoxicity call": "inactive"}
{"smiles": "C[C@@H]1CN([C@H](C)CO)C(=O)Cc2cc(NC(=O)Nc3ccccc3)ccc2O[C@H]1CN(C)Cc1ccc(Oc2ccccc2)cc1", "cytotoxicity call": "active"}
{"smiles": "C[C@H](CO)N1C[C@H](C)[C@@H](CN(C)Cc2ccc(C(=O)O)cc2)OCCCC[C@H](C)Oc2ccc(NC(=O)Nc3cccc4ccccc34)cc2C1=O", "cytotoxicity call": "inactive"}
{"smiles": "COc1ccc(-c2cnc3c(c2)C(=O)N([C@@H](C)CO)C[C@H](C)[C@@H](CN(C)C(=O)Cc2ccccn2)O3)cc1", "cytotoxicity call": "inactive"}
{"smiles": "CN(C)S(=O)(=O)N1CCO[C@@H]2CN(c3ncc(F)cn3)C[C@@H]21", "cytotoxicity call": "inactive"}
{"smiles": "N=C(N)NCCCCNC(=N)N", "cytotoxicity call": "active"}
{"smiles": "C[C@H]1CCCCO[C@H](CN(C)Cc2ccc3c(c2)OCO3)[C@@H](C)CN([C@@H](C)CO)C(=O)c2cc(NS(=O)(=O)c3ccccc3)ccc2O1", "cytotoxicity call": "inactive"}
{"smiles": "COc1ccc(/C=C2/NC(=O)NC2=O)cc1", "cytotoxicity call": "inactive"}
{"smiles": "C[C@H](CO)N1C[C@H](C)[C@H](CN(C)Cc2ccc(C(=O)Nc3ccccc3N)cc2)Oc2c(NC(=O)Nc3ccccc3)cccc2C1=O", "cytotoxicity call": "inactive"}
{"smiles": "C[C@H](CO)N1C[C@H](C)[C@H](CN(C)S(C)(=O)=O)Oc2ccc(NC(=O)c3ccncc3)cc2CC1=O", "cytotoxicity call": "inactive"}
{"smiles": "COCC(=O)NCc1n[nH]c(=O)c2ccccc12", "cytotoxicity call": "inactive"}
{"smiles": "COc1ccncc1-c1ccccc1CN(C(=O)c1ccc(-c2ccc(C#N)cc2)o1)c1ccc(N2CCNCC2)cc1", "cytotoxicity call": "active"}
{"smiles": "CCCC#Cc1ccc2c(c1)O[C@@H](CN(C)S(=O)(=O)c1cccc(OC)c1)[C@@H](C)CN([C@@H](C)CO)S2(=O)=O", "cytotoxicity call": "inactive"}
{"smiles": "C[C@@H]1CCCCO[C@@H](CN(C)CC2CCCCC2)[C@H](C)CN([C@@H](C)CO)C(=O)c2cc(NC(=O)Nc3ccc(F)cc3)ccc2O1", "cytotoxicity call": "active"}
{"smiles": "COc1ccc(S(=O)(=O)Nc2ccc3c(c2)CC(=O)N([C@H](C)CO)C[C@@H](C)[C@@H](CN(C)Cc2ccc(-c4ccccc4)cc2)O3)cc1", "cytotoxicity call": "active"}
{"smiles": "CCN(CC)CCOC(=O)C(c1ccccc1)c1ccccc1.Cl", "cytotoxicity call": "inactive"}
{"smiles": "C[C@@H]1CCCCO[C@@H](CN(C)C(=O)c2ccccc2)[C@H](C)CN([C@H](C)CO)C(=O)c2cc(NC(=O)Nc3ccccc3)ccc2O1", "cytotoxicity call": "inactive"}
{"smiles": "OCCN1CCN(c2ncnc3c2ncn3[C@H]2CN(Cc3ccccc3)C[C@@H](CO)O2)CC1", "cytotoxicity call": "inactive"}
{"smiles": "C[C@@H]1CN([C@@H](C)CO)C(=O)c2cccc(NC(=O)c3ccncc3)c2O[C@H]1CN(C)Cc1ccc(Oc2ccccc2)cc1", "cytotoxicity call": "inactive"}
{"smiles": "C[C@H](CO)N1C[C@H](C)[C@H](CN(C)Cc2cccc(F)c2)OCc2ccccc2-c2c(n(C)c3ccccc23)C1=O", "cytotoxicity call": "active"}
{"smiles": "C[C@@H]1CN([C@@H](C)CO)S(=O)(=O)c2ccc(C#Cc3ccc(F)cc3)cc2O[C@H]1CN(C)S(C)(=O)=O", "cytotoxicity call": "inactive"}
{"smiles": "COc1ccc([C@H]([C@H](Cc2ccccc2)OC(C)=O)N(CC#C[C@@H](O[Si](c2ccccc2)(c2ccccc2)C(C)(C)C)c2ccccc2)[C@@H](Cc2ccccc2)C(OC)OC)cc1", "cytotoxicity call": "inactive"}
{"smiles": "C[C@@H]1CCCCO[C@H](CN(C)C(=O)Nc2ccc(C(F)(F)F)cc2)[C@H](C)CN([C@H](C)CO)C(=O)c2cc(NC(=O)Cc3ccccc3)ccc2O1", "cytotoxicity call": "inactive"}
{"smiles": "COc1ccccc1CNC(=O)C[C@H]1C[C@H]2c3cc(NC(=O)Nc4ccc(C(F)(F)F)cc4)ccc3O[C@H]2[C@@H](CO)O1", "cytotoxicity call": "inactive"}
{"smiles": "C[C@@H]1CN([C@@H](C)CO)C(=O)Cc2cc(NC(=O)Nc3cccc4ccccc34)ccc2O[C@H]1CN(C)S(=O)(=O)c1ccc(Cl)cc1", "cytotoxicity call": "inactive"}
{"smiles": "C[C@H](CO)N1C[C@H](C)[C@H](CN(C)S(=O)(=O)c2ccccc2)Oc2c(NC(=O)Nc3cccc4ccccc34)cccc2C1=O", "cytotoxicity call": "inactive"}
{"smiles": "CCOC(=O)CCCCCC(=O)Nc1ccc2c(c1)C(=O)N([C@H](C)CO)C[C@@H](C)[C@@H](CN(C)S(=O)(=O)c1ccc(Cl)cc1)OCCCC[C@H](C)O2", "cytotoxicity call": "inactive"}
{"smiles": "C[C@@H]1CCCCO[C@@H](CN(C)Cc2ccc(Cl)c(Cl)c2)[C@H](C)CN([C@H](C)CO)C(=O)c2cc(NC(=O)Nc3ccc(F)cc3)ccc2O1", "cytotoxicity call": "inactive"}
{"smiles": "C[C@@H]1CN([C@H](C)CO)C(=O)c2cc(NC(=O)Nc3cccc4ccccc34)ccc2O[C@@H](C)CCCCO[C@H]1CN(C)Cc1ccc(Cl)c(Cl)c1", "cytotoxicity call": "inactive"}
{"smiles": "C[C@@H]1CN([C@@H](C)CO)C(=O)c2cccc(NC(=O)Nc3ccc4c(c3)OCO4)c2O[C@@H]1CN(C)Cc1ccc(Cl)c(Cl)c1", "cytotoxicity call": "inactive"}
{"smiles": "C[C@H]1CN([C@@H](C)CO)C(=O)c2cc(NC(=O)c3ccncc3)ccc2O[C@H]1CN(C)S(=O)(=O)c1cccs1", "cytotoxicity call": "inactive"}
{"smiles": "C[C@@H]1CN([C@H](C)CO)C(=O)c2cc(NS(=O)(=O)c3cn(C)cn3)ccc2O[C@H]1CN(C)CC1CCCCC1", "cytotoxicity call": "inactive"}
{"smiles": "CCOC(=O)C1=C(C)NC(C)=C(C(=O)OC)C1c1cccc([N+](=O)[O-])c1", "note": "(centres undefined)", "cytotoxicity call": "inactive"}
{"smiles": "Cc1cc(C(=O)Nc2cccc3c2O[C@@H](CN(C)S(=O)(=O)c2ccc(Cl)cc2)[C@H](C)CN([C@@H](C)CO)C3=O)n(C)n1", "cytotoxicity call": "inactive"}
{"smiles": "O=C(/C=C/c1ccc(O)c(O)c1)O[C@H]1[C@H](O)C[C@](O)(C(=O)O)C[C@H]1OC(=O)/C=C/c1ccc(O)c(O)c1", "cytotoxicity call": "inactive"}
{"smiles": "C[C@H](CO)N1C[C@H](C)[C@H](CN(C)C(=O)NC2CCCCC2)OCCCC[C@H](C)Oc2ccc(NC(=O)CCC(F)(F)F)cc2C1=O", "cytotoxicity call": "inactive"}
{"smiles": "COc1ccc([Si](C)(C)[C@@H]2[C@@H](CCOC(=O)NCCCCCC(=O)NO)O[C@]3(C(=O)N(Cc4ccccc4)c4ccc(I)cc43)[C@H]2C)cc1", "cytotoxicity call": "inactive"}
{"smiles": "COc1ccc(NC(=O)N(C)C[C@H]2Oc3ncc(C#CCN(C)C)cc3C(=O)N([C@@H](C)CO)C[C@H]2C)cc1", "cytotoxicity call": "inactive"}
{"smiles": "COc1ccc(CN(C)C[C@H]2Oc3ccc(NC(=O)Nc4ccc(C(F)(F)F)cc4)cc3C(=O)N([C@@H](C)CO)C[C@@H]2C)cc1", "cytotoxicity call": "active"}
{"smiles": "Cc1ccc(S(=O)(=O)Nc2ccc3c(c2)C(=O)N([C@H](C)CO)C[C@H](C)[C@H](CN(C)Cc2ccc(C(F)(F)F)cc2)O3)cc1", "cytotoxicity call": "active"}
{"smiles": "NC(=O)C1(N2CCCCC2)CCN(CCCC(=O)c2ccc(F)cc2)CC1", "cytotoxicity call": "inactive"}
{"smiles": "CC(C)NC(=O)Nc1cccc2c1O[C@@H](CN(C)Cc1ccc(Oc3ccccc3)cc1)[C@@H](C)CN([C@H](C)CO)C2=O", "cytotoxicity call": "inactive"}
